According to PubChem BioAssay AID1159580 (chemical genetic matrix, 2015):
About 2,000 (36%) of roughly 5,500 compounds were called active. About 18% were inconclusive and are not listed. Rule as the data show it: active = normalized growth mostly below about 0.91 (no sharp cut-off); inconclusive = no clear call, values can overlap the other calls; inactive = mostly above about 0.92. Some of the results follow.

Assay: chemical genetic growth profiling, strain panel (AID 1159580);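 also: tested at 20 µM; growth read once vehicle control cultures reached saturation at 30 °C; 1 = growth at the plate median or of vehicle wells; lower values mean less growth of the strain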
Details: S. cerevisiae deletion strains, growth OD

Measured: normalized growth

Cc1c(Nc2ncccc2C(=O)O)cccc1C(F)(F)F
inactive: locus YAL021C, strain ccr4, hits give low values 0.937 | locus YAL026C, strain drs2, hits give low values 0.979 | locus YAL030W, strain snc1, hits give low values 0.981 | locus YBL061C, strain skt5, hits give low values 0.981 | locus YBR009C, strain hhf1, hits give low values 0.967 | locus YBR023C, strain chs3, hits give low values 0.99 | locus YBR171W, strain sec66, hits give low values 0.969 | locus YBR231C, strain swc5, hits give low values 1.01 | locus YBR279W, strain paf1, hits give low values 0.987 | locus YCL011C, strain gbp2, hits give low values 0.979 | locus YCL016C, strain dcc1, hits give low values 0.975 | locus YCL069W, strain vba3, hits give low values 0.985 | locus YCR088W, strain abp1, hits give low values 0.979 | locus YDL005C, strain med2, hits give low values 0.986 | locus YDL040C, strain nat1, hits give low values 0.981 | locus YDR001C, strain nth1, hits give low values 0.964 | locus YDR069C, strain doa4, hits give low values 0.966 | locus YDR137W, strain rgp1, hits give low values 0.979 | locus YDR159W, strain sac3, hits give low values 0.999 | locus YDR195W, strain ref2 0.955 | locus YDR297W, strain sur2, hits give low values 0.996 | locus YDR334W, strain swr1, hits give low values 0.961 | locus YDR335W, strain msn5, hits give low values 0.983 | locus YDR392W, strain spt3, hits give low values 1 | locus YEL003W, strain gim4, hits give low values 0.974 | locus YEL037C, strain rad23, hits give low values 0.989 | locus YEL061C, strain CIN8 (second series), hits give low values 0.981 | locus YER015W, strain faa2, hits give low values 0.988 | locus YER016W, strain bim1, hits give low values 0.978 | locus YER111C, strain swi4, hits give low values 0.963 | locus YER155C, strain BEM2 (second series), hits give low values 1.01 | locus YFR010W, strain ubp6, hits give low values 0.978 | locus YGL167C, strain pmr1, hits give low values 0.952 | locus YGL173C, strain kem1, hits give low values 0.984 | locus YGL227W, strain vid30, hits give low values 0.978 | locus YGL240W, strain doc1, hits give low values 1.02 | locus YGL253W, strain hxk2, hits give low values 0.968 | locus YHR013C, strain ard1, hits give low values 0.958 | locus YHR027C, strain rpn1, hits give low values 0.971 | locus YHR030C, strain SLT2, hits give low values 0.947 | locus YHR079C, strain IRE1, hits give low values 0.974 | locus YHR142W, strain chs7, hits give low values 0.96 | locus YJL092W, strain hpr5, hits give low values 0.961 | locus YJL095W, strain BCK1 (second series), hits give low values 0.983 | locus YJL095W, strain BCK1, hits give low values 0.989 | locus YJL115W, strain asf1, hits give low values 0.958 | locus YJL129C, strain trk1, hits give low values 0.955 | locus YJL154C, strain vps35, hits give low values 0.972 | locus YJL164C, strain tpk1, hits give low values 0.97 | locus YJL166W, strain qcr8, hits give low values 0.994 | locus YJL187C, strain SWE1, hits give low values 0.992 | locus YJR066W, strain TOR1, hits give low values 0.928 | locus YKL160W, strain elf1, hits give low values 0.967 | locus YKR026C, strain gcn3, hits give low values 0.972 | locus YKR091W, strain srl3, hits give low values 0.97 | locus YLL001W, strain dnm1, hits give low values 0.981 | locus YLL026W, hits give low values 0.978 | locus YLL041C, strain sdh2, hits give low values 0.953 | locus YLR027C, strain aat2, hits give low values 0.993 | locus YLR113W, strain HOG1, hits give low values 0.991 | locus YLR221C, strain rsa3, hits give low values 0.997 | locus YLR258W, strain gsy2, hits give low values 0.969 | locus YLR262C, strain YPT6 (second series), hits give low values 1.02 | locus YLR320W, strain mms22, hits give low values 1.01 | locus YLR342W, strain FKS1, hits give low values 0.988 | locus YLR357W, strain rsc2, hits give low values 0.952 | locus YLR370C, strain arc18, hits give low values 0.963 | locus YLR384C, strain iki3, hits give low values 1 | locus YML120C, strain ndi1, hits give low values 0.974 | locus YMR058W, strain fet3, hits give low values 0.972 | locus YMR125W, strain sto1, hits give low values 0.945 | locus YMR129W, hits give low values 0.972 | locus YMR205C, strain PFK2, hits give low values 0.977 | locus YMR231W, strain pep5, hits give low values 0.983 | locus YNL071W, strain lat1, hits give low values 0.981 | locus YNL183C, strain NPR1, hits give low values 0.954 | locus YNL209W, strain ssb2, hits give low values 0.983 | locus YNL248C, strain rpa49, hits give low values 0.996 | locus YNL322C, strain KRE1 (second series), hits give low values 0.97 | locus YNR049C, strain mso1, hits give low values 0.962 | locus YOR001W, strain rrp6, hits give low values 0.983 | locus YOR070C, strain gyp1, hits give low values 0.989 | locus YOR080W, strain dia2, hits give low values 0.979 | locus YOR083W, strain WHI5, hits give low values 0.98 | locus YOR106W, strain vam3, hits give low values 0.957 | locus YOR231W, strain MKK1, hits give low values 0.982 | locus YOR265W, strain rbl2, hits give low values 0.968 | locus YOR270C, strain vph1, hits give low values 0.983 | locus YOR290C, strain snf2, hits give low values 0.943 | locus YPL051W, strain arl3, hits give low values 1.01 | locus YPL078C, strain atp4, hits give low values 0.951 | locus YPL106C, strain sse1, hits give low values 0.982 | locus YPL240C, strain hsp82, hits give low values 0.98 | locus YPL256C, strain CLN2, hits give low values 0.951
